Rows were chosen to be rich in hits. Some 10% of all compounds tested hit in one or more screens of this group.
HP1b binding inh = blocks HP1-beta chromodomain binding to methylated histone tails. actives 0.56% (n = 390,000). P83916. AlphaScreen HP1-beta / biotin-H3K9me3 peptide binding. Potency, µM (series often up to 114 µM), without a hit: at the top dose activity change, negative = inhibition, hits mostly inhibitors; also: potency is read from the fitted curve at half-maximal effect; nearly all actives have a fitted effect of over 70% in size
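HP1-beta protein (50 nM final) preincubated 30 min at room temperature with biotinylated H3(1-18)K9me3 peptide (50 nM) in PBS pH 7.4, 0.01% Tween-20, then compound added for 30 min. AlphaScreen streptavidin donor/nickel chelate acceptor beads (10 ug/mL final), 30 min dark, luminescence read.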
BAZ2B inh = blocks human BAZ2B. Q9UIF8. AlphaScreen BAZ2B-H3K14Ac peptide displacement. Potency, µM (highest dose often 114 µM), for the others: top-dose activity change, negative = inhibition, hits mostly inhibitors. actives 4.4% (n = 360,000); also: potency is read from the fitted curve at half-maximal effect; % is scaled to controls: 0 for no effect and ±100 for the full control effect; nearly all actives have a fitted effect of over 60% in size
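BAZ2B (50 nM) with biotin-H3(5-23)K14Ac peptide (50 nM) in PBS pH 7.4, 0.01% Tween-20, preformed 30 min, then compound 30 min at room temperature; top concentration 110uM. AlphaScreen streptavidin donor/nickel chelate acceptor beads (10 ug/mL final), 20 min dark, signal read.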
Six1-Eya2 inh = Six1/Eya2 interaction inhibition; AlphaScreen GST-Six1/His-Eya2 binding, biochemical; hits give low values; actives 0.56% (n = 360,000); AID 651725; activity change, % (test concentration not listed); Q15475+O00167; in the data active = activity change below about -65%; inconclusive = mostly about -30% to -63%; also: % is scaled to controls: 0 for no effect and ±100 for the full control effect
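AlphaScreen with GST-Six1 and His-Eya2 (5X mix: 250 nM and 500 nM), glutathione donor and nickel acceptor beads; buffer 50 mM Tris pH 8.0, 300 mM NaCl, 1 mM TCEP; 1 h at 37 C in the dark.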
JMJD2A Tudor inh = inhibitors of human JMJD2A Tudor domain. O75164. AlphaScreen JMJD2A-Tudor / H3K4me3 peptide binding. Potency, µM (series often up to 114 µM), for inactives: top-dose activity change, negative = inhibition, hits mostly inhibitors. actives 4.4% (n = 390,000); also: potency is read from the fitted curve at half-maximal effect; % is scaled to controls: 0 for no effect and ±100 for the full control effect; nearly all actives have a fitted effect of over 50% in size
G9a inh = blocks human histone lysine methyltransferase G9a; Q96KQ7; G9a H3K9 monomethylation, AlphaScreen, 2 h; Potency, µM (doses to about 102 µM), for the others: top-dose activity, negative = inhibition, actives largely listed as inhibitors; actives 8.8% (n = 350,000); AID 504332; also: potency is read from the fitted curve at half-maximal effect; % is scaled to controls: 0 for no effect and ±100 for the full control effect; nearly all actives have a fitted effect of over 75% in size
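G9a (20 nM) preincubated 15 min RT with compounds, then 500 nM biotinylated H3K9 peptide and 20 uM SAM added; 2 h RT reaction. Monomethyl-H3K9 product detected by AlphaScreen with anti-H3K9me1 antibody, streptavidin donor and anti-rabbit IgG acceptor beads.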
CtBP-E1A inh = inhibitors of CtBP/E1A interaction | AlphaScreen GST-E1A/His-CtBP binding, 1536-well; hits give low values | activity change, % (no concentration beside the values) | actives 0.49% (n = 340,000) | AID 651724; in the data active = activity change below about -65%; inconclusive = mostly about -30% to -63%; also: % is scaled to controls: 0 for no effect and ±100 for the full control effect
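GST-E1A and His-tagged CtBP (125 nM each as 5X stock) were preincubated with pin-transferred compound for 2 h at 37 °C in the dark, then glutathione donor and nickel acceptor beads were added for 1 h before AlphaScreen reading.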
* marks the source's active call; other numbers are inactive results; ? = inconclusive; / = not tested or not shown; [ ] = remark or other dose. Unless noted, calls follow the shape of the dose curve; as a rule, active = well fitted inhibition curve with a large enough effect; inconclusive = small, poorly fitted or top-dose-only effect; inactive = no such curve, though single readings can be large or run the other way.

SMILES	HP1b binding inh	BAZ2B inh	Six1-Eya2 inh	JMJD2A Tudor inh	G9a inh	CtBP-E1A inh
CSc1ccc(NC(=O)Nc2ccc(C(=O)NCC(=O)O)cc2)cc1	-16%	50µM*	-11	56µM*	35µM*	/
CCOC(=O)N1CCN(C(=O)c2ccc3c(SCC(=O)O)c4c(nc3c2)CCCC4)CC1	36%	-3%	2	-17%	40µM*	-19
COc1cc2c(cc1OC)CN(C(=O)c1cccc([N+](=O)[O-])c1)CC2	-9%	-11%	-11	50µM*	19%[12.7 µM]	0
CCCCOC(=O)C1[C@H]2C(=O)N(Cc3cccs3)C[C@]23C=C[C@H]1O3 (stereo partly specified)	35%	79µM*	-1	-16%	-37%[59 µM]	1
CCCCCSc1nc2c(cnn2-c2ccccc2)c(=O)[nH]1	46%	-6%	-2	-1%	1%[59 µM]	2
CN(C)c1ccc(/C=C(\NC(=O)c2ccccc2)C(=O)NCc2ccncc2)cc1	-7%	-22%	2	-31%	28µM*	-1
COCCCn1c(C(=O)Nc2ccc3c(c2)OCO3)cc2c(=O)n3ccccc3nc21	10%	-4%	5	25µM*	-5%	1
O=C(NC(=S)Nc1cccnc1Cl)c1ccco1	?	-22%	3	-21%	56µM*	/
Cc1oc(C)c2c(=O)ccc3c(c12)OC(N)=C(C#N)C3c1ccccc1 (stereo unspecified)	-23%	?	-16	-35%	8.9µM*	-13
COc1ccc(N2CCN(C(=O)CCc3ccccc3OC)CC2)cc1	-7%	?	-12	?	79µM*	/
CCc1nc(C#N)c(N2CCCCC2)o1	10%	-37%	12	-22%	-33%[59 µM]	0
COc1ccc(OC)c(NC(=O)c2ccc3c(SCC(=O)O)c4c(nc3c2)CCCC4)c1	7%	-38%	/	-23%	-42%[59 µM]	/
COc1ccc(C2=NN(C(=O)c3ccco3)C(c3cccs3)C2)cc1OC (stereo unspecified)	/	/	?	/	/	-24
N[C@@H](Cc1ccc(O)c(O)c1)C(=O)O	20µM*	/	?	40µM*	20µM*	-25
CCCCCNc1nc(NCCCO)c(C#N)c2c1CN(C)CC2	15%	-9%	-4	-33%	20%[12.7 µM]	12
COc1ccccc1N1CCN(C(c2ccc(N(C)C)cc2)c2nnnn2CCc2ccccc2)CC1 (stereo unspecified)	-49%	25µM*	-18	?	2µM*	-12
Cc1ccc(OC(=O)C2CSC3(C)CCC(=O)N23)c(Br)c1 (stereo unspecified)	-14%	30%	2	-12%	0%[0.501 µM]	0
O=[N+]([O-])c1cc(-c2nc(-c3ccccc3)no2)ccc1NC1CCCC1	23%	?	/	-20%	-11%[59 µM]	/
COc1ccc(NS(=O)(=O)c2cc(OC)ccc2OC)cc1	18%	/	9	-7%	/	8
CCN(CC)CCCNC(=O)c1c(C)oc2ncn(CC(C)C)c(=O)c12	16%	9%[57.1 µM]	/	-10%	-25%[59 µM]	/
Cc1cc(Cl)ccc1OCCCC(=O)NCCc1nnc2ccccn12	63%	-5%[57.1 µM]	20	0%	6%	42
Cn1c(=O)c2cc(S(=O)(=O)NC(C(=O)Nc3cccc(F)c3)c3ccccc3)ccc2n(C)c1=O (stereo unspecified)	44%	-14%	-7	-13%	18µM*	5
O=C(O)C(CCc1ccccc1)(Cc1ccccc1)C(=O)O	41%	/	-3	-2%	/	4
Nc1nc(Nc2cccc(F)c2)nc(NCc2ccco2)c1[N+](=O)[O-]	-1%	?	-16	-35%	0%	-13
CC1CN(C(=O)C(C)N2CCN(c3ccccc3Cl)CC2)CC(C)O1 (stereo unspecified)	37%	11%	5	7%[57.1 µM]	5%	4
SMILES	HP1b binding inh	BAZ2B inh	Six1-Eya2 inh	JMJD2A Tudor inh	G9a inh	CtBP-E1A inh
COc1ccc(N2CCN(C(=O)COc3ccccc3)CC2)cc1	13%	-13%	-3	-28%	45µM*	9
c1ccc(-c2csc3nnc(SCc4ccc5c(c4)OCO5)n23)cc1	-5%	-30%	-3	20µM*	-54%[59 µM]	-1
COc1cccc2c1C1COC3C4CC(C(=O)O)C(C(C2)N13)N4C (stereo unspecified)	22%	/	2	13µM*	/	0
CCC1(C)CC(=O)N(c2ccc(C(=O)O)c(O)c2)C1=O (stereo unspecified)	16%	-36%	17	-35%	50µM*	-10
COc1ccc2ccccc2c1C1CC(=O)N2CN(Cc3ccco3)CSC2=C1C#N (stereo unspecified)	?	-27%	0	?	0.56µM*	-3
CCCc1c(C(=O)Nc2cc(C)on2)cnn1-c1ccccc1	42%	-2%	0	-12%	/	8
CCOCCOC(=O)CCSc1n[nH]c(=O)[nH]c1=O	27%	-4%	4	-11%	50µM*	7
COc1ccc(N2C(=O)C(Cl)=C(Oc3cccc(OC)c3)C2=O)cc1	?	45µM*	-22	?	6.3µM*	1
O=C(O)CCNC(=O)/C(=C/C=C/c1ccccc1)NC(=O)c1ccccc1	19%	-3%	3	-18%	40µM*	/
COc1cc2c(cc1OC)CN(C(=O)CCNC(=O)c1ccc(Br)cc1)CC2	15%	-4%	-1	-7%	?	16
N[C@@H](CCS(=O)O)C(=O)O	/	/	/	/	38%[59 µM]	/
Cc1ccccc1C(OCCN(C(C)C)C(C)C)c1ccccc1 (stereo unspecified)	?	?	-2	0.89µM*	28µM*	3
C/C=C1\COC(C(=O)NC)(C(F)(F)F)C=C1C=C1CCCCC1 (stereo unspecified)	47%	/	/	-10%	/	/
Cc1ccc(NC(=O)CCn2cccc2)cc1C	-16%	?	-10	?	50µM*	-11
Cc1c(Cl)cccc1NC(=O)CSc1ncccc1C(=O)Oc1ccccc1Cl	21%	1%	/	-2%	-4%[59 µM]	/
CC(=O)c1cccc(NC(=O)c2ccc3nc(Cc4ccccc4)oc3c2)c1	7%[57 µM]	-4%	/	-24%	3%[59 µM]	/
CC(=O)Nc1cc(OC(C)=O)c2nonc2c1OC(C)=O	30%	?	-2	-19%	?	?
CCOC(=O)N1CCN(C(=O)CN2C(=O)COc3ccc(C(C)(C)C)cc32)CC1	-3%	38%	4	89µM*	?	5
CCC(C(=O)NCc1ccco1)N(C(=O)CNS(=O)(=O)c1ccccc1)c1ccccc1C (stereo unspecified)	34%	-21%	-3	-3%	-41%	4
C/C(=N\Nc1nc(-c2ccccc2)cs1)c1cccs1	-31%	40µM*	-30	?	5µM*	?
CC(=O)Nc1sc(C)c(C)c1C(=O)OCCOc1ccccc1	86%	21%	1	21%	28%	14

Screens from PubChem.
